In PubChem BioAssay AID492994 (Johns Hopkins Ion Channel Center, 2010):
Measured potencies and affinities stand elsewhere. Active and inactive are the calls of the source.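 How the source made its calls: active means TRPC4 ion channel inhibited over 30% at some tested dose, with a fitted dose response curve; inactive means no inhibition or no dose response curve.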

Molecular target: Short transient receptor potential channel 4 (Mus musculus) (UniProt Q9QUQ5)
Assay: potency of mouse TRPC4 calcium flux blockers – cell-based, HEK293 TRPC4/mu-opioid, DAMGO stimulus, Fluo-4, dose response (AID 492994)
Conditions: HEK293 TRPC4/mu-opioid cells, Fluo-4 calcium flux, DAMGO-activated; series mostly up to 20 µM

Short transient receptor potential channel 4 (Mus musculus), sequence (Q9QUQ5 whole entry, looked up): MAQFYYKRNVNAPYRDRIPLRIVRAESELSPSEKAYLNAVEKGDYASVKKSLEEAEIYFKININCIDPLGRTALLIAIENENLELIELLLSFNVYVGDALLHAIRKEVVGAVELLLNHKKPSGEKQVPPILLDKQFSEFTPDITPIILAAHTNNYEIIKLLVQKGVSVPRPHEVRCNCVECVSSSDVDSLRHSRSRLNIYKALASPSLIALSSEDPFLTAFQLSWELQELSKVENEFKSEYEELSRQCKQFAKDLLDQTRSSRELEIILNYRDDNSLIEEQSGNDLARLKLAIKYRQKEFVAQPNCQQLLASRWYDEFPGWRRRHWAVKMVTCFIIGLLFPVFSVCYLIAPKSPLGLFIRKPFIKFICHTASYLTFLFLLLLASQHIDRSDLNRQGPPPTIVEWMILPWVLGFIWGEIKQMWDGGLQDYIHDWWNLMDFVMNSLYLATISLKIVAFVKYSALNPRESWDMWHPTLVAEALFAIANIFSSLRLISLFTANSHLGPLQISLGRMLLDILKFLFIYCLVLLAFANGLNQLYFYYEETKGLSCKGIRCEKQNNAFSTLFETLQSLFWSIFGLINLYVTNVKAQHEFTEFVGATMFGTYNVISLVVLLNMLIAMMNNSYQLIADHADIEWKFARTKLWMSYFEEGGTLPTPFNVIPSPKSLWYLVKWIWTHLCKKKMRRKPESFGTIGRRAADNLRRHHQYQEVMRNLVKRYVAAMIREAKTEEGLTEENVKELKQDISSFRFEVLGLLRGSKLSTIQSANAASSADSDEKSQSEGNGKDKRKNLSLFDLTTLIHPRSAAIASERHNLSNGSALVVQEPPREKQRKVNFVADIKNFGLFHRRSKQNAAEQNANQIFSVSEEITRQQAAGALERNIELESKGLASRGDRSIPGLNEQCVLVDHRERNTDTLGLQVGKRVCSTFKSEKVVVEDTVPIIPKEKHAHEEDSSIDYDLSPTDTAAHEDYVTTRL

outcome, inactive:
Cc1cc(N2CCN(CC3CCCO3)CC2)nc2ccccc12 (stereo not given)
Cc1ccnc(N2CCCC2)n1
FC(F)(F)c1cc(N2CCCCC2)nc2ccccc12
Cc1cc(N2CCCCC2)nc2c(C)cccc12
c1ccc(-c2cc(N3CCCC3)nc3ccccc23)cc1
Cc1ccnc(N2CCCCC2)c1
Cc1cc(N(C)CCN(C)C)nc2ccccc12
FC(F)(F)c1cc(N2CCCCCC2)nc2ccccc12
Cc1cc(N2CCCCCC2)nc2c(C)cccc12
CCc1ccc2nc(N3CCCCC3)cc(C)c2c1
c1ccc(-c2cc(N3CCCCCC3)nc3ccccc23)cc1
FC(F)(F)c1cc(N2CCCC2)nc2ccccc12
Cc1ccnc(N2CCCCCC2)n1
COc1ccccc1N1CCN(c2cc(C)c3ccccc3n2)CC1
Cc1cc(N2CCN(c3ccccc3C#N)CC2)nc2ccccc12
Cc1ccnc(N2CCCCCC2)c1
Cc1ccnc(N2CCCC2)c1
COc1ccc(N2CCN(c3cc(C)c4ccccc4n3)CC2)cc1
Cc1ccnc(N2CCCCC2)n1
c1ccc(-c2cc(N3CCCCC3)nc3ccccc23)cc1
